Shown are actives, neighbours in structure and some others; about 6.3% of the full set was active somewhere.
NADH coupling: inhibition of NAD/NADH coupling enzymes, library profiling; coupled PK/LDH NADH assays, four targets; AID 774; hit rate 0.02% among 65,000; IC50, µM (doses to about 10 µM);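 active = single-dose screening hits from any of four coupled enzyme assays that gave an IC50 when retested across doses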;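 also: the DPM-DC format reads NADH fluorescence rather than 340 nm absorbance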
Spn MK inh: inhibitors of Streptococcus pneumoniae mevalonate kinase; hit rate 0.48% among 65,000; purified MK, PK/LDH-coupled NADH absorbance 340 nm; inhibition, % at 10 µM;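 active = ranked among the strongest by inhibition in the single 10 µM screen, a fixed top-ranked set picked for dose follow-up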
Spn DPM-DC inh: S. pneumoniae DPM-DC inhibition. hit rate 0.49% among 65,000. AID 556. purified DPM-DC, PK/LDH coupled NADH fluorescence. calls only at 10 µM;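 active = the 320 compounds with the highest percent inhibition in the single-dose primary screen, excluding strongly autofluorescent ones, cut at about 32% in these data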;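 also: kinetic rate of NADH fluorescence loss reporting ADP formed by the decarboxylase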
Autofluor 339: intrinsic fluorescence of library compounds, ex339/em460 – biochemical, MLSMR library, data from DPM-DC assay, artefact control, profiling panel; fluorescence fold increase at 10 µM; compound autofluorescence, ex339/em460 nm, NADH buffer; active compounds read high; 1 = no-compound wells, NADH background; hit rate 5.5% among 65,000;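 active = at 10 µM, mean starting fluorescence two-fold or more over control wells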;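 also: signal is the first read of a kinetic run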
Spn PMK inh: blocks S. pneumoniae phosphomevalonate kinase. purified PMK, PK/LDH-coupled NADH absorbance 340 nm. inhibition, % at 10 µM. hit rate 0.49% among 65,000. AID 539;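 active = top-ranked compounds by inhibition in the single 10 µM screen, taking a fixed number of the strongest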
A340 absorber: compounds absorbing at 340 nm; 65,000 tested, under 10 active; compound absorbance at 340 nm, fold over control; AID 708; fold change at 10 µM;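 active = at 10 µM dose, initial 340 nm absorbance at least 2 fold that of control wells; inactive = change under 2 fold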;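 also: initial absorbance extrapolated from kinetic A340 decline of NADH oxidation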
Large screens that a line does not name were inactive.

O=C(O)c1cc2c([nH]c1=O)CCCC2	Autofluor 339 2.3 (not shown: Spn DPM-DC inh)
O=C(NCc1ccco1)c1cnn2c(C(F)(F)F)cc(-c3ccccc3)nc12	none
O=[n+]1cc(-c2cc3ccccc3o2)n([O-])c2c1CCCC2	Autofluor 339 2.88
COc1ccccc1C(=O)Nc1ccc2oc(-c3ccc(F)cc3)nc2c1	Autofluor 339 2.2 (not shown: Spn DPM-DC inh)
Cc1ccc(-c2cc(C(F)(F)F)n3ncc(C(=O)N4CCN(C)CC4)c3n2)cc1	none
Cc1cccn2c(=O)c3cc(C(=O)NCc4ccco4)c(=N)n(C(C)C)c3nc12	Autofluor 339 2.3 (not shown: Spn DPM-DC inh)
NC(=O)c1nn(-c2ccccc2)nc1NC(=O)CN1CCCCC1	none
CC(C)c1cc(NCCN2CCOCC2)n2c(nc3ccccc32)c1C#N	none
CCOc1ccc(Cc2nn[nH]n2)cc1	none
CCCc1cc(=O)oc2cc(C)c3c(C)coc3c12	Autofluor 339 2.14 (not shown: Spn DPM-DC inh)
COC(=O)COc1cc(C)cc2oc(=O)c(CC(=O)OC)c(C)c12	Autofluor 339 2.12 (not shown: Spn DPM-DC inh)
Cc1ccc2c(c1)c1ncnc(N3CCN(c4ccccc4)CC3)c1n2C	none
CCCn1c(=NC(C)=O)c(C#N)cc2c(=O)n3cccc(C)c3nc21	Autofluor 339 2.89 (not shown: Spn DPM-DC inh)
COc1cc2cc(C(c3nnnn3C3CCCC3)N3CCCCCC3)c(=O)[nH]c2cc1OC (configuration not stated)	none
CCn1c(=O)c(C(=O)Nn2c(C)nc3ccccc3c2=O)c(O)c2ccccc21	none
Cn1c2ccccc2c2cnn(CC(=O)N3CCN(c4ncccn4)CC3)c(=O)c21	Spn PMK inh 25
Cc1nc2ccc3nc(NC(=O)c4ccc5c(c4)OCCO5)sc3c2s1	Autofluor 339 3.5
CCOc1ccc2[nH]c(=O)c(CN(Cc3cccs3)Cc3nnnn3C(C)(C)CC)cc2c1	Autofluor 339 2.6
CCCCn1c(=NC(=O)c2ccco2)c(C(=O)OCC)cc2c(=O)n3ccccc3nc21	Autofluor 339 2.2 (not shown: Spn DPM-DC inh)
O=C(NC1=NCCS1)c1nc(-c2ccccc2)n(-c2ccccc2)n1	none
Cc1ccc(CNc2oc(-c3ccco3)nc2C#N)cc1	Autofluor 339 2.1 (not shown: Spn DPM-DC inh)
CCCCN(C)C(=O)CCCCn1c(=O)[nH]c2cc(OCC)c(OCC)cc2c1=O	Autofluor 339 2.2
CCc1nc2c(sc3nc(N4CCOCC4)c4c(c32)CC(C)(C)OC4)c(=O)o1	none
O=c1c2ccccc2nc2n1CCN2Cc1ccc(Cl)cc1	Autofluor 339 2.18 (not shown: Spn DPM-DC inh)
CCOC(=O)c1cc2nc(Nc3ccc(OC)cc3)sc2s1	Spn DPM-DC inh active
Cc1cc2oc(C(=O)NC3CCS(=O)(=O)C3)c(C)c2cc1C (configuration not stated)	none
CCOC(=O)c1oc2nc(C(C)C)c3c(c2c1N)CCC3	Autofluor 339 3.81 (not shown: Spn DPM-DC inh)
CC(=O)N=c1c(C#N)cc2c(=O)n3cccc(C)c3nc2n1CC(C)C	Autofluor 339 3.9 (not shown: Spn DPM-DC inh)
Cc1occc1C(=O)NCCCc1ccccc1	none
Fc1cccc(Nc2ncnc3c2cnn3-c2ccccc2)c1	none
COCC(=O)N(Cc1cc2ccc(C)cc2[nH]c1=O)c1ccc(OC)cc1	none
Cc1cccc(S(=O)(=O)C(C#N)c2nc3ccccc3nc2N2CCOCC2)c1 (configuration not stated)	none
COc1cc(-c2nnc(SCC#CCO)o2)cc(OC)c1OC	none
O=C(NCC(c1cccnc1)N1CCOCC1)Nc1ccccc1 (configuration not stated)	none
Cc1cc(-c2ccccc2)nc2cc(C(N)=O)nn12	Spn DPM-DC inh active, Autofluor 339 2
CCCn1c(C)cc(C(=O)CSc2nnc3n(CCC)c(=O)c4ccccc4n23)c1C	none
CCn1c(=O)c(C2=NS(=O)(=O)c3ccccc3N2)c(O)c2ccccc21	Autofluor 339 2.48
CCCCn1nnc(NC(=O)c2ccc(-c3ccccc3)cc2)n1	none
CCS(=O)(=O)N1CCN(C2CCC(C)CC2)CC1 (configuration not stated)	Spn MK inh 61.0
N#Cc1c(N)c(C#N)c(-c2ccc(O)cc2)c2c1CCCC2	Autofluor 339 2.9
N#Cc1nc(-c2ccco2)oc1N1CCN(c2cccc(Cl)c2)CC1	none
Cc1c(O)c(CN2CCCC2)cc2c1oc(=O)c1ccccc12	none
COC(=O)C1=CN(C)C=C(C(=O)OC)C1c1ccccc1Cl	Autofluor 339 3.9 (not shown: Spn DPM-DC inh)
COC(=O)c1c(NC(=O)c2ccc(Br)o2)sc(C)c1C	none
CSc1ccccc1NC(=O)c1cc(-c2cccs2)on1	Autofluor 339 2.3
Cn1c(=O)n(CC(=O)NC2CCCCC2)c(=O)c2ccccc21	none
Cc1nonc1NC(=O)OC1CCCCC1	none
CCc1ccccc1NC(=O)c1cnc2scc(C)n2c1=O	none
O=C(O)CCSc1nc2ccccc2n1CCOc1ccccc1	none
CCCc1nc2oc3c(NCCN(C)C)ncnc3c2c2c1CCCC2	none
COC(=O)c1cc(=O)nc2sccn12	Spn PMK inh 27
COc1ccc(CCN2CC(O)=C(c3nc4ccccc4c(=O)[nH]3)C2=N)cc1OC	Autofluor 339 2.33 (not shown: Spn DPM-DC inh)
Nc1ccc2c3c(cccc13)CC2	Autofluor 339 2.33 (not shown: Spn DPM-DC inh)
CCOC(=O)c1c(C)nc2ccccn12	none
Clc1ccc2nc(NC3=NCN(CCN4CCOCC4)CN3)nc(-c3ccccc3)c2c1	Autofluor 339 2.23
O=C(O)C1CC=CCC1C(=O)N1CCCC1 (configuration not stated)	none
O=C(O)c1cc(NCc2ccc3c(c2)OCO3)ccc1N1CCOCC1	Autofluor 339 2.5
CCN1CCC(C(=O)NC2CCCC2)(N(Cc2cccs2)C(=O)Cn2nnc3ccccc32)CC1	none
c1coc(CNc2ncnc3sc4c(c23)CCCCC4)c1	none
COc1ccc(-c2cc(C(F)(F)F)n3ncc(C(=O)NCc4ccco4)c3n2)cc1	Autofluor 339 2.2 (not shown: Spn DPM-DC inh)
c1ccc(-c2nc3nonc3c3nc4ccccc4n23)cc1	Spn DPM-DC inh active, Autofluor 339 2.3
Cc1ccc(-n2nc(C)c3c(-c4cccs4)c(C#N)c(N)nc32)cc1	Autofluor 339 2.41
CCC(C)(C)NC(=O)C(c1ccccc1F)N(Cc1ccco1)C(=O)c1csnn1 (configuration not stated)	Spn PMK inh 38.0
O=c1[nH]c2cc3c(cc2cc1CN(CC1CCCO1)S(=O)(=O)c1ccccc1)OCCO3 (configuration not stated)	Autofluor 339 3.77 (not shown: Spn DPM-DC inh)

Screens deposited in PubChem BioAssay by SRMLSC.
